Drawing on PubChem BioAssay AID743449 (Broad Institute, 2014), this text covers inhibition for 15 molecules.

About 90 (0.9%) of roughly 9,900 compounds were called active. Another 2% or so got no clear call; they are omitted. The list comes from a sample in which actives are over-represented; it also holds similar structures and randomly drawn compounds. Unmarked numbers belong to inactive results.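 How the source made its calls: active means mean normalized replicate activity at least 50 and at least half of replicates each reaching 50; inconclusive means only one of the two criteria met; inactive means neither criterion met.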

The assay is described as follows: YAP1 pathway inhibitors via CTGF transcript, primary screen, DLD1 colon cancer cells, RT-qPCR, single point (AID 743449).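 Further: 0% = neutral control wells and 100% = dasatinib control wells; higher means stronger suppression of CTGF expression like dasatinib.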 The settings on record: DLD1 CTGF mRNA qPCR, 24 h; at 12.5 µM; stronger effect = higher value. (In qPCR the cycle at which signal appears reflects the starting amount.)
In the case of `O=C(Cc1ccncc1)N1CCCCN2[C@H](C1)[C@H](c1ccc(C#Cc3ccccc3F)cc1)[C@@H]2CO`, the inhibition (usually the drop in the measured response relative to a control, in per cent) is 104% (active).
With `O=C(Cc1ccncc1)N1CCCCN2[C@H](CO)[C@@H](c3ccc(C#Cc4ccccc4F)cc3)[C@H]2C1` the figure was 54.3% (active).
For `COc1cccc(-c2ccc([C@H]3[C@@H](CO)N4CCCCN(C(=O)Cc5ccncc5)C[C@@H]34)cc2)c1`, the inhibition is 18.9%.
The value for `O=C(Cc1ccncc1)N1CCCCN2[C@H](CO)[C@@H](c3ccc(C#Cc4ccccc4F)cc3)[C@@H]2C1` was 39.4%.
With `COc1cccc(-c2ccc([C@@H]3[C@@H](CO)N4CCCCN(C(=O)Cc5ccncc5)C[C@@H]34)cc2)c1` the figure was 32.9%.
With `C/C=C/c1ccc([C@H]2[C@@H](CO)N3CCCCN(C(=O)Cc4cccnc4)C[C@@H]23)cc1` the figure was -13.7%; with `COc1ccccc1CN1[C@H](CO)[C@H](c2ccccc2)C12CN(C(=O)Cc1ccccc1)C2`, -16.1%; with `O=C(Cc1ccncc1)N1CCCCN2[C@@H](CO)[C@@H](c3ccc(C#Cc4ccccc4F)cc3)[C@@H]2C1`, 27.9%.
For the molecule `COc1cccc(-c2ccc([C@H]3[C@H]4CN(C(=O)Cc5ccncc5)CCCCN4[C@H]3CO)cc2)c1`, the inhibition is 76.7% (active).
As to `O=C(O)[C@H]1[C@H](CO)[C@H]2Cn3c(ccc(-c4ccncc4)c3=O)[C@@H]1N2S(=O)(=O)c1ccccc1F`, the inhibition was -4.67%.
With `C[C@@H]1CN([C@@H](C)CO)C(=O)CCCn2nncc2CO[C@H]1CN(C)C(=O)Oc1cccc2ccccc12` the figure was -0.0735%; with `O=C([C@H]1N[C@H]2c3cccc(=O)n3C[C@H]2[C@@H]1CO)N1CCCCC1`, -21.1%; with `O=C(Cc1ccncc1)N1CCCCN2[C@@H](CO)[C@H](c3ccc(C#Cc4ccccc4F)cc3)[C@@H]2C1`, 22.3%.
Consider `O=C(Cc1ccncc1)N1CCCCN2[C@H](C1)[C@@H](c1ccc(C#Cc3ccccc3F)cc1)[C@@H]2CO`, for which the inhibition is 12.4%.
With `C/C=C/c1ccc([C@H]2[C@H](CO)N3CCCCN(C(=O)Cc4cccnc4)C[C@@H]23)cc1` the figure was 13.9%.
